Test [1] is described as follows: qHTS Assay for Lipid Storage Modulators (AID 1519; calls by dose curve; for activity change, negative = inhibition: % is set by controls: 0 for no effect and ±100 for the full control effect). Particulars: Drosophila S3 cells, BODIPY lipid droplet/cell ratio, laser cytometry, cells loaded with oleic acid; for activity change, negative = inhibition: at 57.5 µM (top of the series). The essentials:
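Cells seeded at 5,000 per well were treated with compounds over a concentration series and loaded with oleic acid (400 uM, as added). Lipid droplet fluorescence (488 nm excitation, 500-530 nm channel) was read by laser-scanning cytometry and normalized to 20 uM Triacsin C.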
Background: In qHTS, concentration-response curves come from the screen itself.

For test [2], the target named is Alpha-galactosidase A (Homo sapiens) (UniProt P06280). Description: Counterscreen for Glucocerebrosidase Inhibitors: qHTS Assay for Human alpha-Galactosidase at pH 4.5 (AID 992). Note: 0% is about no effect. The conditions noted are these: purified enzyme, fluorogenic substrate; series mostly up to 76.9 µM. Summed up:
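Each compound is preincubated briefly with 2 nM enzyme before substrate addition (80 uM); plates then sit 20 min at ambient temperature, are quenched with 1M NaOH/1M glycine, and read fluorometrically.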

The target of test [3] is alpha-glucosidase (Oryza sativa, rice) (UniProt Q653V4). As to the kind of experiment: Counterscreen for Glucocerebrosidase Inhibitors: qHTS Assay for Rice alpha-Glucosidase at pH 5.0 (AID 997).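 Note: 0% = full activity with enzyme and -100% = basal without enzyme.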 The conditions noted are these: rice alpha-glucosidase enzyme activity; series mostly up to 76.9 µM. The essentials: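 Endpoint fluorogenic assay at pH 5.0: compounds (0.7 nM to 77 uM) titrated against 4 nM rice enzyme and 400 uM 4-MU-alpha-glucoside for 20 min at room temperature; NaOH/glycine stop, read ex 365/em 440 nm, Hill-fitted AC50.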

A short description of test [4]: Validation of Assay for Modulators of Lamin A Splicing (AID 1459; active = well fitted curve in the direction sought with a large enough effect in the signal ratio; the % refers to the signal ratio;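 note: cells exposed to compound for two days before reading; 0% is about no effect; ratio rise marks activators and ratio drop marks inhibitors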). Particulars: Lamin A splicing dual RFP/GFP fluorescence reporter; series mostly up to 9.22 µM. Summed up:
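HeLa S3 lamin A-EGFP/DsRed2 stable clone, 600 cells/well, Opti-MEM 2% FBS; compounds by pin tool; 48 hrs, 37 °C/5% CO2; Acumen 488 nm scan, objects 10-100 um; GFP/RFP intensity ratio.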

For test [5], the target named is DNA repair nuclease/redox regulator APEX1 (Homo sapiens) (UniProt P27695). Description: qHTS Validation Assay for Inhibitors of the Human Apurinic/apyrimidinic Endonuclease 1 (APE1) (AID 1705;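 note: TAMRA fluorescence gain over two minutes as APE1 cuts a quenched THF abasic duplex; % is set by controls: 0 for no effect and ±100 for the full control effect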). Particulars: purified APE1 endonuclease activity, fluorescence, titration; series mostly up to 57.1 µM. Summed up:
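qHTS, 1536-well. APE1 + cpd 15 min RT → 50 nM TAMRA/BHQ-2 THF-abasic dsDNA substrate → kinetic fluorescence, 3 reads/60 s; delta(read3−read1) = reaction progress. No-enzyme buffer = negative control.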

A short description of test [6]: Cell Viability - LYMP2-012 (AID 982).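 Note: cellular ATP by luciferase luminescence where a drop means cytotoxicity; cells exposed to compound for one day before reading; 0% = DMSO only and full loss = 92 µM tetraoctylammonium bromide; nearly all actives have a fitted effect of over 55% in size.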 The conditions noted are these: LYMP2-012 lymphoblastoid cell viability qHTS; series mostly up to 92.2 µM.
A short description of test [7]: Cell Viability - LYMP2-022 (AID 987).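 Note: 0% = DMSO alone and full effect = tetraoctylammonium bromide at 92 µM; nearly all actives have a fitted effect of over 55% in size.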 Particulars: LYMP2-022 lymphoblastoid cell viability; series mostly up to 92.2 µM. The essentials: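 Cytotoxicity read as decreased cellular ATP (CellTiter-Glo luminescence, 30 min room temperature) after 24 hours compound exposure of 2500 lymphoblastoid LYMP2-022 cells/well at 37 C. Concentration-response data fitted with standard Hill equation for AC50.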

Test [8] in a line: Cell Viability - LYMP1-002 - Assay at 24 hr (AID 993). Note: % is set by controls: 0 for no effect and ±100 for the full control effect. Particulars: LYMP1-002 lymphoblastoid cells viability; series mostly up to 92.2 µM. Summed up:
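qHTS cytotoxicity at 24 h: CellTiter-Glo ATP luminescence in lymphoblastoid line LYMP1-002 incubated with compound at 37 °C. Concentration-response modeled with the Hill equation for AC50; tetraoctylammonium bromide served as positive control.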

A short description of test [9]: Cell Viability - LYMP1-002 - Assay at 40 hr (AID 994).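 Note: 0% = DMSO only and full inhibition = 92 µM tetraoctylammonium bromide; nearly all actives have a fitted effect of over 60% in size.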 Particulars: LYMP1-002 lymphoblastoid cell viability; series mostly up to 92.2 µM. The essentials: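 Cytotoxicity was read as loss of cellular ATP (CellTiter-Glo luminescence) after 40 hr compound exposure at 37 C of 2500 LYMP1-002 lymphoblastoid cells per well. Concentration-response data were fitted with the standard Hill equation to give AC50.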

Test [10] in a line: Cell Viability - LYMP2-002 (AID 977).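 Note: plate controls were DMSO only for no effect and 92 µM tetraoctylammonium bromide for full effect.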 The conditions noted are these: LYMP2-002 lymphoblastoid cell viability, qHTS; series mostly up to 92.2 µM. Summed up:
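Human lymphoblastoid cells, 2500/well, complete medium; 5 h 37 C settle; compound 24 h 37 C; CellTiter-Glo, 30 min RT; luminescence. Decrease in ATP = cytotoxicity; AC50 via Hill equation.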

Test [11] can be described thus: Cell Viability - LYMP2-006 (AID 978). Note: % is set by controls: 0 for no effect and ±100 for the full control effect; nearly all actives have a fitted effect of over 60% in size. The conditions noted are these: LYMP2-006 lymphoblastoid cell viability, qHTS; series mostly up to 92.2 µM. Summed up: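 Cells are seeded at 2500 per well and rested 5 hr at 37 C. Compounds are added across a concentration series for 24 hr at 37 C, after which ATP is quantified by luciferase luminescence.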
Test [12] can be described thus: Cell Viability - LYMP2-007 (AID 979).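 Note: cells exposed to compound for 24 h before reading; 0% = DMSO only and the negative end = 92 µM tetraoctylammonium bromide; nearly all actives have a fitted effect of over 60% in size.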 The conditions noted are these: LYMP2-007 lymphoblastoid cell viability; series mostly up to 92.2 µM. The essentials: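 AC50 values come from Hill-equation fits of luminescent intracellular ATP (CellTiter-Glo, 30 min, room temperature) following 24 h compound exposure at 37 C. Cells: LYMP2-007 lymphoblastoid line, 2500 per well, in complete culture medium.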

Test [13] in a line: Cell Viability - LYMP2-008 (AID 980). Note: % is set by controls: 0 for no effect and ±100 for the full control effect; nearly all actives have a fitted effect of over 60% in size. Particulars: LYMP2-008 lymphoblastoid cell viability, qHTS; series mostly up to 92.2 µM. The essentials:
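Cytotoxicity determined from ATP-dependent luciferase luminescence (CellTiter-Glo) following 24 h compound exposure of human lymphoblastoid LYMP2-008 cells at 37 C. Concentration-response data fitted to the Hill equation to give AC50.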

Test [14] can be described thus: Cell Viability - LYMP2-010 (AID 981). Note: % is set by controls: 0 for no effect and ±100 for the full control effect; nearly all actives have a fitted effect of over 55% in size. Particulars: LYMP2-010 lymphoblastoid cell viability, qHTS; series mostly up to 92.2 µM. The essentials:
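CellTiter-Glo ATP luminescence measured cytotoxicity after 24 h compound exposure at 37 C. LYMP2-010 cells were seeded at 2500/well, with tetraoctylammonium bromide as control; concentration-response curves gave AC50 values by the Hill equation.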

The nature of test [15]: Cell Viability - LYMP2-014 (AID 983).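 Note: plate controls were DMSO only for no effect and 92 µM tetraoctylammonium bromide for full effect; nearly all actives have a fitted effect of over 50% in size.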 The conditions noted are these: LYMP2-014 lymphoblastoid cells, viability qHTS; series mostly up to 92.2 µM. Summed up:
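Intracellular ATP loss, read by luciferase luminescence, measures acute cytotoxicity after 24 h compound exposure of lymphoblastoid LYMP2-014 cells (2500/well, 37 C). Concentration-response data fitted to the Hill equation for AC50.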

Test [16] is described as follows: Cell Viability - LYMP2-016 (AID 984). Note: % is set by controls: 0 for no effect and ±100 for the full control effect; nearly all actives have a fitted effect of over 55% in size. The conditions noted are these: LYMP2-016 lymphoblastoid cell viability, qHTS; series mostly up to 92.2 µM. The essentials:
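Cells were seeded at 2500 per well and rested 5 hr before a 24 hr compound exposure at 37 C. Viability was then gauged as cellular ATP by luciferase luminescence, with AC50 values fitted to the Hill equation.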

Test [17] can be described thus: Cell Viability - LYMP2-018 (AID 985).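 Note: plate controls were DMSO only for no effect and tetraoctylammonium bromide at 92 µM for full effect; nearly all actives have a fitted effect of over 50% in size.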 The conditions noted are these: LYMP2-018 lymphoblastoid cells, viability (qHTS); series mostly up to 92.2 µM. Summed up: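 Viability read as CellTiter-Glo luminescence (cellular ATP) after 24 hr compound exposure at 37 C of 2500 LYMP2-018 lymphoblastoid cells/well, pre-plated 5 hr. Hill-equation modelling gave AC50.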
Test [18] is described as follows: Cell Viability - LYMP2-020 (AID 986). The conditions noted are these: series mostly up to 92.2 µM. The essentials: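 Cytotoxicity in qHTS format: luminescent ATP readout from CellTiter-Glo after 24 h compound exposure at 37 C in complete medium. LYMP2-020 lymphoblastoid cells were seeded at 2500/well; concentration-response data fitted to the Hill equation for AC50.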

Test [19] is described as follows: Cell Viability - LYMP2-024 (AID 988). The conditions noted are these: LYMP2-024 lymphoblastoid cell viability; series mostly up to 92.2 µM. The essentials:
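Cytotoxicity was taken as a decrease in ATP (CellTiter-Glo luminescence) after 24 hr compound exposure at 37 C of LYMP2-024 lymphoblastoid cells, 2500 cells/well. Concentration-response data were fitted to the Hill equation to give AC50.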

Test [20] in a line: Cell Viability - LYMP2-026 (AID 989). Note: % is set by controls: 0 for no effect and ±100 for the full control effect; nearly all actives have a fitted effect of over 50% in size. Particulars: LYMP2-026 lymphoblastoid cell viability, qHTS; series mostly up to 92.2 µM. The essentials: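 Cytotoxicity read as ATP-dependent luminescence (CellTiter-Glo, 30 min room temperature) after 24 h compound treatment at 37 C. LYMP2-026 lymphoblastoid line seeded at 2500 cells/well; AC50 derived by standard Hill equation.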
[21] abbreviates: measured here: cell count channel max response.
The mark [22] stands for this setting: measured here: lipid channel max response.

“And” between values parts separate entries of the source, which are not always exact repeats. Equal entries are not always repeated. Inconclusive results are not listed. The source made the active and inactive calls. Unless noted, calls come from the whole dose curve; as a rule, active = well fitted curve in the direction sought with a large enough effect; inconclusive = small, poorly fitted or top-dose-only effect, or another doubt; inactive = no such curve, though single readings can be large; an effect the other way counts as inactive or inconclusive.

DNA repair nuclease/redox regulator APEX1 (Homo sapiens), sequence (P27695 whole entry, looked up): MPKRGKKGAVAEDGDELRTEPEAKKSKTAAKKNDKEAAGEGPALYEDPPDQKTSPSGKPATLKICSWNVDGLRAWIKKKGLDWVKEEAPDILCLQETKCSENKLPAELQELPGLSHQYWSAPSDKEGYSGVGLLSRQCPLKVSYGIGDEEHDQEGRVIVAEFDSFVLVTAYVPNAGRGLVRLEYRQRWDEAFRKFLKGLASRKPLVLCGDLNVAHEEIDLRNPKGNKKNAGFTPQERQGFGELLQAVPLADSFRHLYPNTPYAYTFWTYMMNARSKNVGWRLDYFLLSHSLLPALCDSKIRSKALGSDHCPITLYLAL
Alpha-galactosidase A (Homo sapiens), sequence (P06280 whole entry, looked up): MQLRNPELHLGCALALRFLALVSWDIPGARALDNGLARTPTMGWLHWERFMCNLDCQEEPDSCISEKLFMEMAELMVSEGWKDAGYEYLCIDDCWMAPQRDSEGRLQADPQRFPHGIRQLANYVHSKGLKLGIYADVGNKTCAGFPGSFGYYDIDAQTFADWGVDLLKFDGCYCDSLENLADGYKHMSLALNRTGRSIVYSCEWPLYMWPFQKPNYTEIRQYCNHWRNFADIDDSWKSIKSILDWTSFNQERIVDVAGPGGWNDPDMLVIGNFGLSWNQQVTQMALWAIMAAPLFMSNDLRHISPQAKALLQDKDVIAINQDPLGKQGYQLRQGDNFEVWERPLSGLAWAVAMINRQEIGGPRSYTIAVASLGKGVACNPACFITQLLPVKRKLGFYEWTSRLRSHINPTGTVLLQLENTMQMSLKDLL

As to `CC1Cc2ccccc2N1NC(=O)c1ccc(Cl)c(S(N)(=O)=O)c1` (stereo unspecified), the activity change, negative = inhibition in test [1] was 7.15% (inactive). Moreover, the max response in [1] (setting [21]) was determined as 9.62%; in test [1] (setting [22]), 23.5%.

Consider `CC1(C)NC(=O)N(c2ccc([N+](=O)[O-])c(C(F)(F)F)c2)C1=O`, for which the compound was classed as inactive in test [2], in [3] and in [4]. The activity change, negative = inhibition in test [1] is -13.9% (inactive) and -13.7% (inactive). Further, the max response was -10.4% and -26.6% in [1] (setting [21]); -19.8% and -35.1% in test [1] (setting [22]). In addition, the Potency result in test [5] is “inactive”.

For `C[C@H](Cc1ccc(O)c(O)c1)[C@@H](C)Cc1ccc(O)c(O)c1`, the result in test [2], in test [3] and in test [4] was inactive. The Potency result in test [5] is “inactive”.

Consider `Cc1ncc([N+](=O)[O-])n1CC(C)O` (stereo unspecified), for which, in test [1], the activity change, negative = inhibition is 2.12% (inactive). Also, the results for the max response in [1] (setting [21]) and in test [1] (setting [22]) were 10.3% and 12.9%, respectively.

For the compound `OC(CN1CCN(c2cccc(Cl)c2)CC1)C(c1ccccc1)c1ccccc1` (stereo unspecified), the compound was classed as inactive in [4]. Further, the Potency result in [5] was “inactive”.

For the compound `Cc1cc(O)c2c(c1)C(=O)c1cc(O)cc(O)c1C2=O`, the Potency result in test [6], in test [7], in [8] and in [9] was “inactive” each time. Moreover, the compound was called inactive in test [2], in test [3] and in test [4]. In addition, the activity change, negative = inhibition in [1] was -0.138% (inactive) and 5.28% (inactive). The max response in [1] (setting [21]) is 55.1% and -15.9%; in [1] (setting [22]) it was 55.2% and -8.66%.

With `O=c1cc(N2CCOCC2)oc2c(-c3ccccc3)cccc12`, the compound was classed as inactive in [2] and in [3]. Moreover, the Potency entry in [5] was “inactive”.

Regarding `CS(=O)(=O)OCCCCOS(C)(=O)=O`, the Potency entry in [10], in test [11], in [12], in test [13], in test [14] and in [6] was “inactive” throughout. Moreover, the Potency result in test [15], in test [16], in test [17], in [18], in test [7] and in test [19] was “inactive” throughout. Also, the Potency result in [20], in test [8] and in test [9] was “inactive” throughout. Also, the activity change, negative = inhibition in test [1] is 1.02% (inactive). Besides, the max response in [1] (setting [21]) was determined as 2.98%; in test [1] (setting [22]) it was 11.4%.

`O=C1NC(=O)C(c2ccccc2[N+](=O)[O-])=C1Nc1ccc(O)c(Cl)c1`: the compound was classed as inactive in test [2] and in test [3]. Also, in [1], the activity change, negative = inhibition was -0.486% (inactive). Also, the max response in [1] (setting [21]) is -38.3%; in [1] (setting [22]) it was -39.8%. Besides, in test [5], the Potency entry was “inactive”.

The record behind these values is PubChem BioAssay (NCATS).
